# Source: PubChem BioAssay AID1259417 (TB Discovery Research, Infectious Disease Research Institute, 2018)
# The whole screen tested about 1,100 compounds, of which about 760 (69%) were called active. How the calls were made is not given here. The set was probably picked from earlier hits. The list shows a part of the results.
# Test: M. tuberculosis growth inhibition, HTS (AID 1259417);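 further: bacteria grown with compound for 5 days at 37 °C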
# Settings: stronger effect = higher value, concentration not given here
# [1] = M. tuberculosis DsRed fluorescence growth inhibition
# [2] = M. tuberculosis growth inhibition
SMILES,inhibition [1],inhibition [2] [%]
O=c1oc2ccccc2nc1/C=C(O)/C=C\c1ccccc1,99.1% (active),98.9
COC(=O)COc1ccc(-c2ccc(C)cc2)cc1,35.7% (active),70.9
Cc1ccc(-c2nnc(N3CCN(C(=O)c4ccco4)CC3)c3ccccc23)cc1,3.3% (inactive),-1.04
CCOC(=O)c1c(NC(=O)c2cc(-n3cnnc3)ccc2Cl)sc2c1CCCC2,37.7% (active),36.2
Cc1cc(C)c2nc(NNC(=O)c3cc4ccccc4oc3=O)sc2c1,46.2% (active),86.5
Cn1nc([N+](=O)[O-])nc1Oc1ccc(C(C)(C)C)cc1,96.8% (active),94.8
O=c1c2cccc3c2c(nn1CCN1CCCCC1)-c1ccccc1-3,-22.6% (active),56.2
CCOC(=O)Cn1cc(C=C(C#N)c2nc3ccc(OC)cc3[nH]2)c2ccccc21,-3.18% (inactive),0.813
COc1ccccc1-c1cnn2c(Nc3cccc(Cl)c3)cc(C)nc12,32.5% (active),72.2
CC(C)(C)C(=O)Nc1nnc(-c2cc(Cl)ccc2Cl)o1,80.9% (active),86.9
Cc1ccc(C2CC(C(F)(F)F)n3nc(C(=O)NCc4ccco4)cc3N2)cc1 (stereo not drawn),80% (active),76.1
C=CCOC(=O)COc1ccc2cc(-c3ccccc3)c(=O)oc2c1,93.1% (active),97
CCCOc1ccccc1-c1nc(SCC(=O)OCC)n[nH]1,2.36% (active),37.9
CC(=O)c1ccc(NC(=O)NC(C)C23CC4CC(CC(C4)C2)C3)cc1 (stereo not drawn),98.3% (active),94.8
CCOC(=O)c1cnc(-n2nc(C)cc2C)nc1NCCc1ccccc1,101% (active),101
O=C(OCC#CCSc1nnc(-c2ccc(Br)cc2)o1)c1cccs1,33.6% (active),31.6
Cc1ccccc1C(=O)Nc1sc2c(c1C(=O)NCCO)CCC(C(C)(C)C)C2 (stereo not drawn),5.07% (inactive),-17.9
CCOC(=O)CSc1nnc2c3sc4nc(N5CCOCC5)c5c(c4c3ncn12)CC(C)(C)OC5,53.1% (active),74.9
CCn1c(NCc2c(O)ccc3ccccc23)nc2ccccc21,77.8% (active),89
NC(=O)c1c(NC(=O)c2cc(Cl)ccc2Cl)sc2c1CCCCCC2,-5.89% (inactive),-25.5
O=C(Nc1nnc(-c2ccc(Cl)cc2)o1)c1ccc([N+](=O)[O-])o1,98.3% (active),98.8
O=C(CC12CC3CC(CC(C3)C1)C2)Nc1ccc(I)cc1F,57.6% (active),24.5
COC(=O)c1c(-c2ccccc2)csc1NC(=O)c1cc(OC)cc(OC)c1,4.19% (inactive),-6.55

SMILES,inhibition [1],inhibition [2] [%]
Cc1cc(C)cc(COc2ccc3c(C)c(CCC(=O)O)c(=O)oc3c2C)c1,13.5% (inactive),-13.6
COc1ccc(OC(C)C(=O)Nc2ccc(Cl)cc2C)cc1 (stereo not drawn),1.5% (inactive),-1.86
CCC(C)c1ccc(OCCn2ccnc2)cc1 (stereo not drawn),99.2% (active),99.6
Cc1ccc(C)c(-c2cc(C(=O)Nc3nccs3)c3ccccc3n2)c1,-0.261% (inactive),-26.2
CCOC(=O)COc1ccc(S(=O)(=O)Nc2cccc(Cl)c2C)cc1,14.4% (active),55.5
CSc1ncc(C(=O)NCc2ccco2)cn1,35.2% (active),25.2
CC(C)(C)c1ccc(C(=O)Nc2cccc(NC(=O)c3cccs3)c2)cc1,0.571% (inactive),22.7
COC(=O)CSc1ncnc2c1cnn2-c1ccc(F)cc1,27.3% (active),86.2
Cc1c(Cl)cccc1NC(=O)c1ccc(OC(C)C(=O)OC2CCCCC2)cc1 (stereo not drawn),38.3% (active),74.3
CCCOC(=O)CSc1nnc(-c2cc(OC)c(OC)c(OC)c2)o1,71.2% (active),87.3
NC(=O)c1c(NC(=O)c2ccc([N+](=O)[O-])s2)sc2c1CCN(Cc1ccccc1)C2,25.9% (inactive),2.21
Cc1ccc(-c2nnc(NC(=O)c3ccc(Cl)s3)o2)c(C)c1,86.1% (active),75.4
COC(=O)COc1cccc(NC(=O)COc2ccccc2)c1,50% (active),64.5
CCOC(=O)c1c(NC(=S)NC2CCN(Cc3ccccc3)CC2)sc(C)c1-c1ccccc1,21.1% (inactive),-12.2
COC(=O)C(CC(C)C)NC(=O)/C=C/c1ccccc1Cl (stereo not drawn),11.6% (inactive),28.6
C=CCn1c(=NC(=O)c2ccc([N+](=O)[O-])s2)sc2cc(S(N)(=O)=O)ccc21,59.9% (active),94.9
Cn1nc([N+](=O)[O-])nc1Sc1ncnn1-c1ccccc1,97.1% (active),95
COc1ccc(CNC(=O)c2c(N)nc3sc4c(c3c2C(F)(F)F)CCC4)cc1,4.42% (inactive),-3.32
Cc1cccc(Nc2nc(-c3ccccn3)cs2)n1,91.2% (active),97.6
N#Cc1ccc(NC(=O)CSc2ccc(Br)cc2)cc1,8.52% (active),46.8
Cc1ccc(OCC(O)CN2CCN(CC(O)COc3ccc(C)cc3C)CC2)c(C)c1 (stereo not drawn),6.73% (active),45.2
CCOC(=O)COc1ccc(C(=O)Nc2ccc(F)cc2)cc1,20.5% (active),42.4
Cc1ccc(Sc2ccc(C=O)o2)cc1,-0.277% (inactive),24.1

SMILES,inhibition [1],inhibition [2] [%]
O=C(OCC#CCSc1nc2ccccc2o1)c1ccco1,59.9% (active),68.2
CC(C)(C)n1cnc2cc(NC(=O)c3ccc(Cl)cc3)ccc21,19.9% (inactive),28.4
O=C(CC12CC3CC(CC(C3)C1)C2)Nc1ccc2c(c1)OCCO2,40.1% (active),16.6
O=C(Nc1nnc(-c2ccc3c(c2)CCCC3)o1)c1ccc([N+](=O)[O-])s1,79% (active),93.9
Cc1cccc(OCC(O)CN2CCN(CCN3C(=O)c4cccc5cccc(c45)C3=O)CC2)c1C (stereo not drawn),3.21% (inactive),-19.3
CCOC(=O)CNC(=O)CSc1ncnc2c1nnn2Cc1ccccc1F,17.3% (inactive),22.5
Cc1ccc(NC(=O)C(C)NS(=O)(=O)c2ccc(Cl)cc2)cc1Cl (stereo not drawn),2.64% (inactive),-8.36
O=C(CSc1ccc(Br)cc1)Nc1cccc(Cl)c1,7.93% (inactive),16.8
CCCCCCc1cc2cc(C(=O)NC)c(=N)oc2cc1O,-2.33% (inactive),-16.9
O=C(Nc1nnc(-c2ccc(F)cc2)o1)c1ccc(Br)s1,66.4% (active),78.5
CC1CCN(c2ccc(NC(=O)c3ccc([N+](=O)[O-])o3)cc2)CC1,98.8% (active),98.7
O=C(CCc1ccccc1)NC(=S)Nc1ccc(N2CCCCC2)cc1,82.8% (active),59.4
CCOC(=O)COc1ccc2c(=O)c(-c3ccc(OC)c(OC)c3)c(C(=O)OCC)oc2c1,34.4% (active),64.4
CCc1ccc(-c2ccc(SCC(N)=O)nn2)cc1,20% (active),41
COc1ccc(SN=C2C(C)=CC(=O)C=C2C)cc1,5.38% (inactive),20
COC(=O)C(C)Oc1ccc2c(=O)c(-c3ccc(Br)cc3)c(C)oc2c1 (stereo not drawn),32.6% (active),92.3
O=C1CC(c2ccc(Cl)cc2)CC2=C1C(c1ccc(C(F)(F)F)cc1)Nc1ccccc1N2 (stereo not drawn),-1.45% (inactive),-10.1
Cc1ccc(Nc2nnc(SCC(=O)Nc3cccnc3Cl)s2)cc1C,3.89% (inactive),-3.4
O=c1cc(-c2c(F)c(F)c(F)c(F)c2F)oc2ccccc12,99.2% (active),96.4
CCOC(=O)Cn1nnc(-c2ccc(OCc3ccccc3F)cc2)n1,50% (active),91.6
Cc1ccc(C)c(C(=O)Nc2nnc(-c3cc(C)ccc3C)o2)c1,87.9% (active),74.7
O=C(CSc1nnc(-c2ccccc2Br)o1)N1CCc2ccccc2C1,24.1% (active),31.3
CCC(=Nc1ccccc1O)C1=C(O)CC(c2ccccc2)CC1=O (stereo not drawn),98.9% (active),98.8

SMILES,inhibition [1],inhibition [2] [%]
CC(=O)c1cccc(Nc2cc(C)nc3c2ccc2ccccc23)c1,10.9% (inactive),-33.8
Clc1ccc2c(c1)C1=C(C(c3ccncc3)O2)C(c2ccc(Br)cc2)n2ncnc2N1 (stereo not drawn),96% (active),93.9
O=C(Nc1nnc(-c2ccc3c(c2)CCCC3)o1)c1cc(Cl)sc1Cl,52.2% (active),48.6
O=S1(=O)C=CC2ON=C(c3ccc(C(F)(F)F)cc3)C21 (stereo not drawn),99.5% (active),96.8
CCc1c(C)sc(NC(=O)c2ccc(Br)cc2)c1C(N)=O,4.19% (inactive),7.97
COc1cccc(-n2nnnc2S(=O)(=O)Cc2ccccc2)c1,100% (active),101
COc1cc(NC(=O)c2cc3ccccc3o2)ccc1NC(=O)c1ccccc1Cl,2.65% (inactive),-0.577
CC(NC(=O)Nc1cccc(C(F)(F)F)c1)C1CC2CCC1C2 (stereo not drawn),98.8% (active),99.4
O=[N+]([O-])c1ccc(-c2[nH]c(-c3cccs3)nc2-c2ccccc2)cc1,-27% (inactive),4.73
CC(C)(C)C(=O)/C=C/Nc1ccccc1O,99.2% (active),98.5
CCc1cccc2c(C(=O)COC(=O)c3ccc([N+](=O)[O-])s3)c[nH]c12,91.9% (active),95.3
CCCCOC(=O)COc1ccc2c(=O)c(Oc3ccc(OCC)cc3)c(C)oc2c1,31.4% (active),83.7
CC(=O)c1ccc(NCCC(=O)c2ccco2)cc1,17.6% (active),59.4
COC(=O)CSc1cc(SCC(=O)OC)c(C#N)c(SCC(=O)OC)c1,28.8% (inactive),23.9
COc1ccc(Cn2c(=O)c3c(n4cnnc24)-c2ccccc2CC32CCCCC2)cc1,21.7% (inactive),2.83
COc1ccc(-c2nc(NC(=O)c3ccccc3)n[nH]2)cc1OC,97.2% (active),96.7
CCOC(=O)c1c(NC(=O)COc2ccc(C(C)C)cc2)sc2c1CCC2,44.6% (active),99.6
Cn1c(NC(=O)c2ccccc2)nc2ccccc21,98.3% (active),99.7
Cn1nc([N+](=O)[O-])nc1Sc1nnc(-c2cccnc2)o1,87.1% (active),91.2
O=C(CCN1C(=O)c2ccccc2C1=O)Oc1cccc2cccnc12,99.5% (active),100
